Measured values: the supplement of paper PMC6555819

Legend:
Assay in all cases: PBM binding z-score (relative to random genomic background probes); higher = stronger binding; sequences stand for … in GC…GCGATTGACAGCGTAGAATGAAGG
[1] = system: PPARg:RXRa DBDmut IVT, anti-RXR (DBD mutation: RXRa K156A/R161A, NR concentration 270 nM, RXRa partner concentration 90 nM)
Method in brief: (§1)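 Scanned fluorescence from custom Agilent 4×180K protein-binding microarrays was regression-normalized. Binding z-scores use random background probes as reference. Ligand-free nuclear receptor dimers were incubated on the arrays for 1 h and detected with antibodies against each partner (one per run).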

[2] = system: PPARg:RXRa IVT, anti-PPARg (NR concentration 270 nM, RXRa partner concentration 90 nM)
Method in brief: as §1

[3] = system: PPARg DBDmut:RXRa IVT, anti-PPARg (DBD mutation: PPARg1 K132A/R137A, NR concentration 270 nM, RXRa partner concentration 90 nM)
Method in brief: as §1

[4] = system: PPARg DBDmut IVT, anti-PPARg (DBD mutation: PPARg1 K132A/R137A, NR concentration 270 nM)
Method in brief: as §1

[5] = system: PPARg homodimer (NR concentration 180 nM)
Method in brief: as §1

[6] = system: PXR:RXRa (NR concentration 270 nM, RXRa partner concentration 90 nM)
Method in brief: as §1

[7] = system: PXR homodimer (NR concentration 270 nM)
Method in brief: as §1

[8] = system: RARa:RXR (NR concentration 270 nM, RXRa partner concentration 90 nM)
Method in brief: as §1

[9] = system: RARa homodimer (NR concentration 270 nM)
Method in brief: as §1

[10] = system: RARb:RXRa (NR concentration 270 nM, RXRa partner concentration 90 nM)
Method in brief: as §1

Row | Sequence | PBM binding z-score [1] | PBM binding z-score [2] | PBM binding z-score [3] | PBM binding z-score [4] | PBM binding z-score [5] | PBM binding z-score [6] | PBM binding z-score [7] | PBM binding z-score [8] | PBM binding z-score [9] | PBM binding z-score [10]
1 | CCGACTGGGGCATAAGGTTACTATAAGCCAGCCC | 2.65 | 3.13 | -0.815 | -1.53 | 0.494 | 0.29 | -0.23 | 0.911 | -0.358 | 1.45
2 | CCGACTGGGGCAAAGGTTACCGTACTCAGTACGA | 4.82 | 5.85 | 0.024 | -0.75 | 1.93 | 2.04 | -0.837 | 3.75 | -0.437 | 2.39
3 | CCAGACAGGTGAGAAGTTAACTCAGCCTCGATTA | 0.968 | 0.347 | -0.638 | -0.46 | 0.326 | -0.109 | 0.36 | 0.0412 | 0.721 | 0.4
4 | ACAGACAGGTGAGTGAAGGTAACTCATCTGGACG | 0.0887 | 0.393 | 0.131 | -0.119 | -1.01 | -0.3 | -0.565 | 0.0538 | -0.677 | 0.49
5 | CCTTACGGGTCAATCCAGGTTATAGCATCGGAGT | 3.11 | 3.6 | 0.439 | -0.233 | 1.18 | 5.42 | 0.705 | 3.74 | 0.489 | 3.44
6 | CCTATTAGTGGACCATAAGGGCAACCGAAGCTCG | 1.43 | 0.991 | 0.0446 | -0.555 | 0.856 | 0.215 | 0.612 | 0.424 | 0.803 | 1.22
7 | TCATATAGGTAAAGGTGTAAGTCGAACGATATGA | 3.51 | 3.04 | 1.38 | 0.989 | 0.612 | 0.127 | -0.297 | 0.259 | 0.411 | 0.413
8 | AGAGTGAGGTTATTAAGATCAGGGAATTGCGGTC | 0.817 | 0.889 | 0.661 | 0.468 | 2.05 | 1.43 | 1.67 | 1.5 | 1.44 | 1.7
9 | ACGAGTTGGTCAGCTGAGGTCACACACAATTCGG | 0.74 | 1.98 | -0.0405 | 0.48 | 2.66 | 5.43 | 2.1 | 4.82 | 0.588 | 3.59
10 | GCTGCTAGGTCAGGTGGGTCAGCTAACGGGTACG | 2.85 | 3.22 | 0.103 | -0.61 | 1.05 | 1.28 | -0.409 | 1.66 | -0.0518 | 3.56
11 | ATATGTACGTTAAGGGTCATTCAGGTTGGTTCGC | 0.825 | 3.15 | 3.4 | 3.29 | 2.8 | 5.22 | 2.21 | 4.96 | 1.35 | 3.21
12 | TCGAGTAGGTTAGTGGGGGCATTCAGCCAACATA | 3.24 | 4.33 | 4.17 | 4.96 | 1.66 | 2.68 | 1.78 | 1.76 | 0.673 | 1.39
13 | TCGAGTAGGTTAAGGGCATTCAGAATGGCGTCGA | 2.73 | 2.37 | -0.645 | -1.04 | 0.261 | 0.999 | 0.373 | 0.821 | -0.417 | 2.03
14 | CCGACTGGAGCAAAGGTTACCATACTCAGTACGA | 2.35 | 3.51 | -0.17 | 0.137 | 0.916 | 1.77 | 0.124 | 2.73 | -0.322 | 1.74
15 | CCTCGGAGTACAACAGGAGGTCAGAGCTGCCAGA | 0.161 | 0.257 | -0.9 | -1.14 | 1.18 | 2.19 | 0.607 | 2.23 | 0.843 | 2.06
16 | GCTCGGAGGACAAGGTCAGAGGTTTGTCCGTAGA | -0.0469 | 1.09 | -1.25 | -0.886 | 0.801 | 1.78 | -0.0547 | 2.19 | -0.638 | 3.47
17 | ACTAGCTGGCCAAGTTTGGGTCACTCAAACAAAG | -0.306 | 0.303 | -0.848 | -0.239 | -0.138 | 0.38 | -0.487 | 0.811 | -1.29 | 1.08
18 | ACTTACGGGTCACCGAGGTTATAGCACGCGTATA | 4.12 | 5.23 | 2.17 | 1.98 | 3.07 | 5.54 | 3.25 | 6.06 | 1.56 | 4.67
19 | ATTACAGGGTCATCGTAGGCCAGAGTACGCACAG | 2.45 | 4.43 | 2.06 | 2.49 | 4.05 | 5.5 | 1.66 | 5.52 | 1.45 | 4.45
20 | CCTACTGGTCCATCAGGTCATTGATATCAACGTT | 0.344 | 1.32 | 0.234 | 0.596 | 1.48 | 1.99 | 1.32 | 2.05 | 0.854 | 1.87
21 | CCGACTGGGGCATAAGGTTAACATAAGCCAGCCC | 3.23 | 3.36 | -0.239 | -1.26 | 0.548 | 0.636 | -0.242 | 1.51 | -0.431 | 1.88
22 | ATCTCTAGGTAACAATTTCAGTGAAAGAGAGGAC | 3.38 | 2.8 | 1.3 | 1.6 | 0.669 | 0.204 | 0.98 | 0.221 | 1.81 | 0.518
